This note sets out measurements from the supplement of paper PMC13380429.

A number with no mark means an inactive call.

The subject of the test is Vero E6 infected with SARS-CoV-2. Kind of test: inhibition of SARS-CoV-2 cytopathic effect; higher = more antiviral protection, active = above 15. The following applies: 8.33 nM; 48 h. (In general: Damage to the host cells serves as the signal in cytopathic effect assays.)
On to `COc1ccc2c(C(=S)N(C)CC(=O)O)cccc2c1C(F)(F)F` [tolrestat], for which the “inhibition of SARS-CoV-2 cytopathic effect” value (“inhibition” for short) is -0.6%.
The same measure for `NC(=O)c1cccc2cn(-c3ccc([C@@H]4CCCNC4)cc3)nc12` [niraparib]: 0.08%.
With `N#CN=C(NCCCCCCOc1ccc(Cl)cc1)Nc1ccncc1`, the “inhibition” value is -0.03%.
For the compound `Oc1ccc(Cl)c2cccnc12` [cloxyquin], the “inhibition” value was 0.37%.
On to `CS(=O)(=O)N(Cc1ccco1)C[C@@H](O)Cn1c2ccccc2c2ccccc21`, for which the “inhibition” value is 2.61%.
The same measure for `CN=c1nc(-c2ccccc2)n(-c2ccccc2)s1`: 0.95%; for `CCc1cc(-c2[nH]nc(C)c2-c2ccc3c(c2)OCCO3)c(O)cc1O`: -1.99%.
Take `CC(=O)Oc1c(C)cc(OCC(O)CNC(C)C)c(C)c1C` (centres undefined) [metipranolol]: the “inhibition” value was 0.56%.
For the compound `O=C1c2ccccc2-n2c1nc1ccccc1c2=O` [tryptanthrin], the “inhibition” value is -0.23%.
Next, `Cn1cnnc1Sc1c([N+](=O)[O-])ncn1C`: 1.9%; `O=C(NCc1ccc(F)cc1)N1CCN2C(=O)OC(c3ccccc3)(c3ccccc3)[C@@H]2C1` (racemic): 1.29%; `CCc1cncnc1N1CCN(Cc2nc3cc(C(F)(F)F)ccc3[nH]2)CC1`: -0.7%.
Next, `COc1ccc(CCN)cc1OC` [homoveratrylamine]: 7.09%; `COc1nccnc1NS(=O)(=O)c1ccc(N)cc1` [sulfametopyrazine]: 0.06%.
Next, `CN(C)C(=O)C(=O)c1cn(C)c2cc(Cl)c(C(=O)N3CCC(Cc4ccc(F)cc4)CC3)cc12`: -1.11%; `CC#C[C@]1(O)CC[C@H]2[C@@H]3CCC4=CC(=O)CCC4=C3[C@@H](c3ccc(N(C)C)cc3)C[C@@]21C` [mifepristone]: 0.62%; `CCCc1c(OCCCCc2nnn[nH]2)ccc(C(C)=O)c1O` [tomelukast]: -9.23%.
Regarding `C[C@H](O)[C@H](O)[C@H]1CNc2nc(N)[nH]c(=O)c2N1` [sapropterin], the “inhibition” value was 2.62%.
In the case of `Cc1cc(C)n(-c2cccc([C@H](CC(=O)O)CN3CC[C@@H](CCc4ccc5c(n4)NCCC5)C3)c2)n1` [integrin-antagonist-1], the “inhibition” value is 7.35%.
The same measure for `CCCNCCc1ccc(NS(=O)(=O)c2ccc(OC(F)(F)F)cc2)cc1`: 3.37%.
As for `CCc1nc(-c2cccc(C)c2)c(-c2ccnc(NC(=O)c3ccccc3)c2)s1`, the “inhibition” value was -0.27%.
In the case of `CC(C)(C)CC(=O)Nc1c(F)cc(C(=O)/N=c2\sccn2COP(=O)(O)O)cc1F`, the “inhibition” value is -0.74%.
Next, `CC[N+](CC)(CC(=O)Nc1c(C)cccc1C)Cc1ccccc1` [denatonium-benzoate]: -3.36%.
`CNCc1ccc(C)c(NC(=O)c2ccc(Nc3nc(-c4ccccc4)c4ccccc4n3)cc2)c1`: the “inhibition” value is -2.52%.
Turning to `CC(CCc1ccccc1)NCC(O)c1ccc(O)c(C(N)=O)c1` (centres undefined) [labetalol], the “inhibition” value is 0.13%.
`CC(C)c1cc(C(C)C)c(CC(=O)NS(=O)(=O)Oc2c(C(C)C)cccc2C(C)C)c(C(C)C)c1` [avasimibe]: the “inhibition” value is 1.3%.
The same measure for `CC(C)(C)NCC(O)c1cc(Cl)c(N)c(Cl)c1` (centres undefined) [clenbuterol]: -0.13%.
As for `O=C(O)c1ccc(N2C(=O)/C(=C/c3ccc(-c4ccc([N+](=O)[O-])cc4)o3)C=C2c2ccccc2)cc1`, the “inhibition” value was -0.14%.
Consider `CCc1cnn2c(NCc3ccc[n+]([O-])c3)cc(N3CCCC[C@H]3CCO)nc12` [dinaciclib], for which the “inhibition” value is -1.48%.
For the compound `CC(C)[C@H]1C(=O)N[C@@H](CCCNC(=N)N)C(=O)NCC(=O)N[C@@H](CC(=O)O)C(=O)N[C@H](Cc2ccccc2)C(=O)N1C` [cilengitide], the “inhibition” value was -0.5%.
In the case of `N[C@@H](Cc1ccc(Cl)cc1)C(=O)O` (racemic) [fenclonine-(+/-)], the “inhibition” value was 0.73%.
Next, `CC1=C(C(=O)O)N2C(=O)[C@@H](NC(=O)[C@H](N)c3ccccc3)[C@H]2SC1` [cephalexin]: 0.37%; `CCOC(CN1CCN(CC(C)C(=O)c2ccccc2)CC1)c1ccccc1` (centres undefined) [eprazinone]: -3.53%.
The same measure for `O=C(c1ccc(F)cc1)N1CCC[C@H](c2nc(-c3ccc(F)cc3)no2)C1`: -0.59%; for `O=C(NCCN1CCOCC1)c1ccc(Cl)cc1` [moclobemide]: 2.39%; for `C[C@H](N[C@@H](CCc1ccccc1)C(=O)O)C(=O)N1CCC[C@H]1C(=O)O` [enalaprilat]: 1.11%.
The same measure for `CCN(CC)CCOc1ccccc1C(=O)CCc1ccccc1` [etafenone]: 0.17%; for `COc1ccc(Cl)c(Nc2nc3ccccc3nc2NS(=O)(=O)c2cccc(NC(=O)C(C)(C)N)c2)c1` [pilaralisib]: 0.48%; for `COc1ccc2c(c1)[C@]13CCCC[C@@H]1[C@H](C2)N(C)CC3` [dextromethorphan]: -0.37%.
